Bioassay records deposited in PubChem by Emory University Molecular Libraries Screening Center.
Many of the other results were omitted from the sample, so hits are more common in it than they were.
14-3-3 PPI = alters human 14-3-3 gamma binding to Raf peptide | AID 422 | hit rate 0.19% among 160,000 | FP, 14-3-3gamma / TMR-pS259-Raf peptide binding | inhibition, % at 40 µM; in the data active means inhibition above about 30%;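 further: 0% = protein plus tracer without compound and 100% = blank with tracer alone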
Target sequence (P61981 whole entry, looked up): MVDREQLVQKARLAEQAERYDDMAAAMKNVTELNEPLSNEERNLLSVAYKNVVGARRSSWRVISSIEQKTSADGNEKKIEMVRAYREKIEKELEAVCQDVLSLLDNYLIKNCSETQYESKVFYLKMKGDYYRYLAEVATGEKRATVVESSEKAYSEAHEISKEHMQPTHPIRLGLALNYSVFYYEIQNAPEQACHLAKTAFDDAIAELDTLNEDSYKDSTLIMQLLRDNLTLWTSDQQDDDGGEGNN
An asterisk follows results filed as active.

SMILES	14-3-3 PPI
CCn1cc(C(=O)NCc2ccccn2)c(=O)c2cc(S(=O)(=O)N3CCCCC3)ccc21	119*
CCN(Cc1ccccc1)C(=O)Cn1c(=O)n(-c2ccc(OC)cc2OC)c(=O)c2c3c(sc21)CCCC3	-3
COc1cccc(NC(=O)CSc2nccn2-c2cccc(C)c2C)c1	-6
O=C(Nc1ccc(NC(=O)c2cc(S(=O)(=O)N3CCCCC3)ccc2Cl)cc1)c1ccccc1	-34
CC1CCN(S(=O)(=O)c2ccc3ncn(CC(=O)N4CCCC(C)C4)c(=O)c3c2)CC1 (stereo not given)	-1
CCSc1nnc2c(n1)OC(c1ccccc1F)Nc1ccccc1-2 (stereo not given)	3
COc1ccc(S(=O)(=O)N(CC(=O)NCc2cccnc2)c2ccc(C)cc2)cc1	-11
Cc1nc2nc(Cc3ccccc3)[nH]n2c(=O)c1Cc1ccccc1	50*
O=C1c2cccc3c(NCCO)ccc(c23)C(=O)N1c1ccccc1	196*
COc1cccc(C2Nc3ccccc3NC3=C2C(=O)CC(C)(C)C3)c1O (stereo not given)	-13
COc1ccc(C)cc1NC(=O)CCN1CCCC1	1
Cc1ccc(-n2c(N)c(C(=O)Nc3ccccc3)sc2=S)cc1C	6
Nc1c(C(=O)c2ccccc2)sc2nc(-c3ccccc3)cc(C(F)(F)F)c12	60*
Nc1ccc(NCCO)c(N)c1	91*
CC1=C(C(=O)OC(C)C)C(c2ccccc2[N+](=O)[O-])NC(=S)N1 (stereo not given)	-7
CCCSc1nnc2c(n1)OC(C1CC=C(C)CC1C)Nc1ccccc1-2 (stereo not given)	6
CCCCn1c(CCNC(=O)c2ccc(F)cc2)nc2ccccc21	-7
Cc1ccc(C(=O)Nc2cccc3c2C(=O)c2ccccc2C3=O)o1	-43
CSc1nnc2c(n1)OC(C1CC=C(C)CC1C)Nc1ccc(Br)cc1-2 (stereo not given)	-156
Cc1ccc(C)c(N2C(=O)NC3CC2(C)Oc2ccc(Cl)cc23)c1 (stereo not given)	-3
CC(C)C(=O)NC(Nc1sc2c(c1C(N)=O)CCCC2)(C(F)(F)F)C(F)(F)F	-1
Cc1ccc(C(=O)Nc2cccc(C(=O)O)c2)cc1S(=O)(=O)Nc1ccc(I)cc1	-3
CCCCNc1ncc(C(C)=O)c2ccccc12	0
C=CCC1C=CCC(CC=C)N1CCO (stereo not given)	106*
CC(=O)c1c(C)nnn1-c1nonc1C	5
SMILES	14-3-3 PPI
COc1ccc(N=Cc2cc(Cc3ccccc3Cl)cc([N+](=O)[O-])c2O)cc1OC	79*
CCCCOc1ccc(NC2=C(N3CCOCC3)C(=O)c3ccccc3C2=O)cc1	1
CN(C)c1ccc(/C=C2\C(=O)Nc3ccccc32)cc1	38*
O=C(O)c1ccc2c3c(cccc13)C(=O)N(c1ccc(Cl)cc1)C2=O	-8
O=C1CN(CCc2ccccc2)CC(=O)N1CCc1ccccc1	166*
CS(=O)(=O)N1CCCC(C(=O)NC2CCCCCC2)C1 (stereo not given)	-10
Cn1c(=O)c(N2CCOCC2)c2c3c(cccc31)C(=O)c1ccccc1-2	50*
Cc1ccccc1-n1c(SCc2ccccc2)nnc1-c1cccnc1	1
COc1ccc(Nc2ccc(-c3n[nH]c(=O)c4ccccc34)cc2[N+](=O)[O-])cc1	-5
Cc1ccc2cc3cc(C(=O)NCCCN4CCC(C)CC4)oc3nc2c1	6
Cc1ccc(CSc2nnc3c(n2)OC(c2ccc(C(=O)O)cc2)Nc2ccccc2-3)cc1 (stereo not given)	-11
O=C(NCc1ccccc1)c1cc(-c2ccc(F)cc2)on1	-1
CC1=C(C(=O)OC(C)C)C(c2cn(-c3ccccc3)nc2-c2ccc(F)cc2)C(C(=O)OC(C)C)=C(C)N1	6
CC(=O)N1CCc2cc(Br)cc(S(=O)(=O)CCC(=O)NCCN3CCC(C)CC3)c21	1
CSc1nc2n(n1)C(c1cccc(Br)c1)C(C(=O)Nc1ccc(Cl)cc1)=C(C)N2 (stereo not given)	-10
CCOC(=O)c1cnc2ccc(C(=O)OC)cc2c1Nc1cccc(C)c1C	-3
CCn1c(CSc2nc3ccccc3n2C)nc2ccccc21	2
CC(=O)Nc1cc(C(=O)NCCN(C)C)ccc1Sc1ccc(F)cc1	-6
CC1(c2ccccc2)CC(C)(C)N(C(=O)c2cccc(F)c2)c2ccccc21 (stereo not given)	-7
COc1ccc(-c2ccc3c(N)c(C(=O)c4ccc5c(c4)OCCO5)sc3n2)cc1	71*
Cc1nnc(N2C(=O)C(O)=C(C(=O)c3cccs3)C2c2cccc(Oc3ccccc3)c2)s1 (stereo not given)	-44
CC1CCc2cc(F)ccc2N1C(=O)c1ccc(COc2cccc(Cl)c2)o1 (stereo not given)	-3
Cc1ccc(-c2noc(COc3cc(C)cc(C)c3C)n2)cc1	0
CCc1ccc(NS(=O)(=O)c2ccc3[nH]cc(C(=O)NCc4ccccn4)c(=O)c3c2)cc1	172*
NC(=O)CN1CCOCCOCCN(CC(N)=O)CCOCC1	-4
SMILES	14-3-3 PPI
CCOC(=O)C1=C(C)NC(C)=C(C(=O)OCC)C1c1ccc(-c2ccccc2)o1	40*
CC(=O)N1c2ccc(S(=O)(=O)CCC(=O)Nc3ccc(C)c(C)c3)cc2CC1C (stereo not given)	3
CCOC(=O)c1cnc2c(ccc3ccccc32)c1NC1CCCCC1	-5
CCOC(=O)Cc1c(C)nc2c(-c3ccccc3)c(-c3ccccc3)nn2c1C	-8
CN(C)c1ccc(N=Cc2nc(-c3ccccc3)oc2O)cc1	112*
CCN(CC)c1ccc(N=C2C(=O)Nc3ccccc32)cc1	-36
O=C(NCCN1CCOCC1)c1cccn2c(=O)c3cc4ccccc4cc3nc12	-10
Cc1ccc(-n2c(=O)[nH]cc(C(=O)Nc3ccc4c(c3)OCCO4)c2=O)cc1	-2
C=CCSc1nnc2c(n1)OC(c1cccc(O)c1)Nc1ccccc1-2 (stereo not given)	-5
O=C(CN1CCN(Cc2ccccc2Cl)C1=O)NCc1ccccn1	71*
CN1CCN(C(=O)c2ccc3c(c2)NC(=O)C(N2CCOCC2)S3)CC1 (stereo not given)	4
COc1ccccc1C1CC(=O)C2=C(C1)NC(C)=C(C(=O)OC1CCCC1)C2c1coc2ccccc2c1=O (stereo not given)	-8
COC(=O)c1c(NS(=O)(=O)c2ccc(OC)c(OC)c2)sc2c1CCCC2	0
COc1ccc(N2CCN(C(=O)c3ccc(S(=O)(=O)CC4CCCO4)c([N+](=O)[O-])c3)CC2)cc1 (stereo not given)	-5
O=C(CCS(=O)(=O)c1cc(Br)cc2c1N(C(=O)C1CC1)CC2)Nc1ccc(Cl)c(C(F)(F)F)c1	-5
CCCCN(C)C(=O)c1c[nH]c2ccc(S(=O)(=O)N(C)c3ccccc3CC)cc2c1=O	-7
CCCOc1cc(O)c(-c2n[nH]c(C)c2Oc2ccccc2)cc1CC	1
Cc1nn(C)cc1CN(C)C(=O)c1cc2ccccc2oc1=O	2
CCOC(=O)c1ccc(NC2=CC(=NS(=O)(=O)c3cccs3)c3ccccc3C2=O)cc1	67*
O=C(O)Cn1c(-c2ccccc2)nc2ccccc21	-2
C=CCSc1nnc2c(n1)OC(c1ccc(N(C)C)cc1)Nc1ccccc1-2 (stereo not given)	38*
NC(=O)CSc1nc2sc3c(c2c(=O)n1CCc1ccccc1)CCCC3	-3
Cc1ccc(C2=CC(c3ccc(C)cc3)n3nnnc3N2)cc1 (stereo not given)	1
COC(=O)c1[nH]c2c(c1C)C(=O)CC(c1ccc(C(C)(C)C)cc1)C2 (stereo not given)	-1
Cc1cccc(N2C(=O)c3ccccc3C2=O)c1	-3
SMILES	14-3-3 PPI
CCNc1c2c3c(cccc3n(C)c1=O)C(=O)c1ccccc1-2	54*
Cc1cccc(NC(=O)c2cc3c(n(-c4ccc(Cl)cc4)c2=O)CCCC3=O)n1	-30
O=C(CN1CCN(Cc2ccc(F)cc2)C1=O)NCc1ccccc1Cl	-10
Cn1c2ccccc2c2cc(C3Nc4ccccc4C(=O)N3Cc3ccccc3)ccc21 (stereo not given)	-8
Cc1c(C(=O)O)sc2ncnc(N(C)c3ccccc3)c12	-4
CCOc1ccc(NC(=O)CSc2nccn2-c2cccc(OC)c2)cc1	0
CC(C)CC1CCCC(CC(C)C)N1CCO (stereo not given)	-4
NC(=O)c1ccc(NC(=O)CN2CCN(S(=O)(=O)c3cccc([N+](=O)[O-])c3)CC2)cc1	-1
O=C(CSc1nc2ccccc2c(=O)n1Cc1ccc2c(c1)OCO2)Nc1cccc(C(F)(F)F)c1	6
COc1cc(S(=O)(=O)NCCOC23CC4CC(CC(C4)C2)C3)ccc1Cl	-1
